# Rows were chosen to be rich in hits. Some 2.1% of all compounds tested hit in one or more screens of this group.
# IEC-6 cytotox – kills IEC-6 intestinal cells in KLF5 counter-screen; IEC-6 cytotoxicity, luminescence viability; inhibition, % at 5 µM; 290,000 compounds, 0.78% hits; AID 1825;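 further: 0% = plate median of test compound wells and 100% = cytotoxic reference compound wells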
# BaF3 tox – reduces parental Ba/F3 cell viability, JAK2V617F counter-screen; CellTiter-Glo ATP luminescence; inhibition, % at 5.6 µM; 220,000 compounds, 1.1% hits; AID 1486;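 active means inhibition above a per-campaign cutoff, the mean inhibition of all tested compounds plus 3 SD, cut at about 27% in these data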;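 further: 0% = DMSO wells and 100% = JAK Inhibitor I control wells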
# APP 5UTR inh – APP translation inhibition | SH-SY5Y APP 5'UTR-luciferase reporter, luminescence | inhibition, % at 2 µM | 190,000 compounds, 0.82% hits;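 active means inhibition above a set limit, derived from the sample mean plus 3 SD, cut at about 45% in these data; inconclusive means one replicate passes the limit while the other fails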
# Ba/F3 V617F tox – loss of viability in JAK2V617F-driven Ba/F3 cells; Ba/F3 EpoR-JAK2V617F viability, ATP luminescence; inhibition, % at 5.6 µM; 220,000 compounds, 1.1% hits;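 active means inhibition above the campaign mean plus 3 SD over all tested compounds, cut at about 24% in these data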;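 further: cytokine-independent growth of Ba/F3 cells driven by EpoR plus mutant JAK2; 0% = DMSO-treated cells and 100% = JAK inhibitor I control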
# aSyn 5UTR inh – 5' untranslated region of α-synuclein, MLPCN primary screen | inhibition, % (tested at 7.5 µM) | 300,000 compounds, 0.82% hits | alpha-synuclein 5'UTR reporter, inhibitor activity | AID 1813; in the data active means inhibition above about 60%; inconclusive means no clear call, values can overlap the other calls;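 further: H4 neuroglioblastoma cells stably carrying SNCA 5'UTR luciferase fusion; 0% = DMSO wells and 100% = positive control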
# KLF5 inh – suppresses KLF5 promoter-driven expression; inhibition, % at 5 µM; DLD-1 KLF5 promoter-luciferase reporter, luminescence; AID 1700; 290,000 compounds, 0.23% hits;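 active means inhibition above a per-plate limit of that plate's mean compound inhibition plus 3 SD, cut at about 60% in these data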;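 further: 0% = DMSO wells and 100% = LY294002 at 200 µM; higher means less KLF5 promoter-driven luciferase light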
# IEC-6 cytotox cf – confirmation of cytotoxic compounds in rat IEC-6 intestinal epithelial cells | 1,900 compounds, 63% hits | IEC-6 rat intestinal epithelial viability, luminescence | inhibition, % at 5 µM | AID 1907 | shares compounds with IEC-6 cytotox;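 further: 0% = vehicle and 100% = reference cytotoxic drug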
# Active calls of the source: *; ? = inconclusive; · = not tested or not shown. Unless noted, no stated cut-off is given here; in the data, active means inhibition above about 22%; inactive means the rest.
SMILES,IEC-6 cytotox,BaF3 tox,APP 5UTR inh,Ba/F3 V617F tox,aSyn 5UTR inh,KLF5 inh,IEC-6 cytotox cf
COc1ccc(CCn2c(N)c(C(=O)NCc3ccco3)c3nc4ccccc4nc32)cc1OC,-3,3,9,-2,-51,-5,·
COC(=O)Nc1nc2ccc(C(=O)c3cccs3)cc2[nH]1,·,·,·,·,53,·,·
CCN1C(=O)[C@H]2[C@@H](c3ccc(-c4ccc(F)cc4)cc3)N3CCCC[C@@]3(C(=O)OC)[C@H]2C1=O,·,·,·,·,10,·,·
CCN1/C(=C/C=C/c2oc3ccc(-c4ccccc4)cc3[n+]2CC)Oc2ccc(-c3ccccc3)cc21,61*,78*,74*,100*,140*,15,5
O=[N+]([O-])c1cccc(C=Nc2cccc3ccccc23)c1O,32*,·,·,·,2,-39,12
COc1cc2c(cc1OC)C(COc1ccc(F)cc1)N(C(C)=O)CC2 (centres undefined),-4,·,·,·,22,-40,·
CC(=O)/C(C[N+]1(C)CCCCC1)=N\O,6,1,0,3,1,5,·
Cc1nnc(NC(=O)c2nc(S(=O)(=O)Cc3ccccc3)ncc2Cl)s1,34*,·,·,·,-23,5,-4
CCC(C(=O)OCC(=O)N(C)c1c(N)n(Cc2ccccc2)c(=O)[nH]c1=O)c1ccccc1 (centres undefined),·,·,·,·,6,·,·
COCCCNC(=O)Cc1c(C)c2c(cc(C)c3c(C(C)(C)C)coc32)oc1=O,84*,·,·,·,28,61,59*
Cc1cc(-c2ccc(S(=O)(=O)N(C)c3ccc(C)c(C)c3)s2)on1,53*,·,·,·,0,32,42*
CCOC(=O)C1CCN(C(=O)c2cc3ccccc3oc2=O)CC1,0,7,-11,3,-17,-33,·
FC(F)(F)c1nnc2c(Sc3ccc(Cl)cc3)nc3ccccc3n12,2,4,7,4,37,-29,·
O=C(NCCOc1ccccc1F)c1cc([N+](=O)[O-])ccc1N1CCOCC1,49*,·,·,·,-36,43,41*
CC(C)NC(=S)N/N=C/c1cc(Br)ccc1O,94*,3,-10,-6,-29,-14,1
Cc1ccc(/C(O)=C2\C(=O)C(=O)N(C)C2c2ccc(F)cc2)cc1 (centres undefined),4,·,·,·,-2,-31,·
c1ccc2nc3c(nc2c1)c1ccccc1n3CCN1CCOCC1,23*,77*,-13,84*,-80,-111,10
Cc1ccc(N=Nc2c(N)[nH]n3c(=O)cc(C)nc23)cc1,22*,0,2,-2,-54,-26,16
CCc1nnc(NC(=O)CCC(=O)N2CCN(Cc3ccc(OC)c(F)c3)CC2)s1,-1,·,·,·,-23,-24,·
CCOc1ccc(-c2c[n+]3c(n2-c2ccccc2)CCCCC3)cc1,25*,70*,-22,89*,19,-45,19
Cc1ccc(O)c(C(=O)c2cnc3c(c2)c(C)nn3C)c1,0,·,·,·,3,-4,·
COc1cc(OC)cc(C(=O)Nc2ccc(N3CCN(C(=O)c4cccs4)CC3)cc2)c1,36*,·,·,·,-180,20,31*
Cc1sc2nc(-c3ccncc3)[nH]c(=O)c2c1-c1ccccc1,1,-1,16,-2,2,20,·
Fc1ccc(NC(=S)N2CCOCC2)cc1Cl,58*,100*,-14,97*,23,6,8
Cc1cc(NC(=O)CSc2nnc3c(C)cc4c(C)ccc(C)c4n23)no1,55*,10,14,2,-15,52,22
SMILES,IEC-6 cytotox,BaF3 tox,APP 5UTR inh,Ba/F3 V617F tox,aSyn 5UTR inh,KLF5 inh,IEC-6 cytotox cf
CC(=O)OCC[n+]1c(C)n(-c2ccccc2)c2ccc(Cl)cc21,1,12,-46,-2,10,-28,·
NNC(=O)c1[nH]c2ccc(Br)cc2c1-c1ccccc1,0,3,·,-2,-13,8,·
COc1ccc(/C=N/NC2=NS(=O)(=O)c3ccccc32)cc1OC,-2,·,·,·,-6,-5,·
CCc1nnc(NC(=O)c2cc(Cl)ccn2)s1,31*,·,·,·,-20,-87,18
CC1=C(C(=O)Nc2cc(C(=O)N3CCN(c4cccc(C)c4C)CC3)ccc2C)SCCO1,1,·,·,·,-4,15,·
COc1ccc(C2=NN(C(=O)CSc3nc4ccccc4s3)C(c3ccc(OC)cc3)C2)cc1 (centres undefined),6,5,8,-4,-22,25,·
O=C(NCC1CCCO1)c1ccc2c(=O)n(-c3ccccc3)c(=S)[nH]c2c1 (centres undefined),-9,0,2,-1,25,3,·
Cc1[nH]c2ccc(C(=O)OC(C)C(=O)N(C)c3ccccc3)cc2c1C (centres undefined),·,·,·,·,9,·,·
Cc1cccc(/C=N/NC(=O)c2c(-c3ccccc3)noc2C)c1O,27*,·,·,·,62*,44,48*
O=C(N/N=C/c1c(O)ccc2ccccc12)c1ccc[n+](CCO)c1,0,-2,0,1,-4,-14,·
COc1ccc(/C=N\NC(=O)c2ccccc2F)cc1COc1ccc(F)cc1F,80*,·,·,·,-1,60,62*
CC(Nc1ncnc2ccccc12)c1ccccc1 (centres undefined),28*,·,·,·,47,-49,27*
CC(=O)c1ccc(Nc2cc(C)nc3ccccc23)cc1,38*,12,42,7,14,15,35*
OC(CNCCc1ccc(Cl)cc1)COc1ccc2ccccc2c1 (centres undefined),8,0,-4,3,·,2,·
COc1ccc(C(=O)c2ccc(Cl)c([N+](=O)[O-])c2)cc1,66*,91*,95*,91*,39,-30,73*
Cc1ccccc1-c1ocnc1C(=O)Nc1ccccc1NC(=O)c1ccccn1,23*,·,·,·,-3,-5,8
CCCn1c(CN2CCN(C(=O)OCC)CC2)nc2cc(NC(=O)CC)ccc21,53*,·,·,·,-23,61,24*
CN1/C(=C\C(=O)CSc2cccc[n+]2[O-])C(C)(C)c2ccccc21,104*,23,-9,8,13,-21,-7
COc1ccc(N(CC(=O)Nc2cc(Cl)ccc2C)S(=O)(=O)c2c(C)noc2C)cc1,64*,·,·,·,78*,43,44*
COc1ccc(C(=O)c2ccc3oc(-c4ccc(OC)cc4)c(C#CCCO)c3c2)cc1,·,·,·,·,12,·,·
Cc1ccc(NC(=O)[C@H](Cc2c[nH]c3ccccc23)NC(=O)[C@@H]2Cc3ccccc3CN2)c(C)c1,32*,·,·,·,23,52,6
CCn1c(O)c(N=NC(=O)C(O)c2ccccc2)c2ccccc21 (centres undefined),1,0,·,-2,13,2,·
COc1cccc(-n2c(-c3ccc4[nH]c(C)c(C)c4c3)n[nH]c2=S)c1,48*,6,-2,4,4,-25,46*
CS(=O)(=O)/C(C#N)=C\c1cnc(S(=O)(=O)c2ccccc2)s1,36*,·,·,·,-37,-21,9
